Measurements taken from PMC7862700, “An all-to-all approach to the identification of sequence-specific readers for epigenetic DNA modifications on cytosine”.

Legend:
Test in all cases: DAPPL (digital affinity profiling via proximity ligation, sequencing); 10 mM Tris-HCl pH 7.5, 50 mM NaCl, 1 mM DTT, 4% glycerol, room temperature, 30 min; GST-TFs on glutathione beads, 16-mer random dsDNA library, 0.1% formaldehyde crosslink after washing; high values mean tight binding
Details in all cases: protein: recombinant; tags: N-terminal GST; dsDNA, one strand shown
ERF = target: T1, ERF (Homo sapiens, UniProt P50548 1-548)
T1 sequence: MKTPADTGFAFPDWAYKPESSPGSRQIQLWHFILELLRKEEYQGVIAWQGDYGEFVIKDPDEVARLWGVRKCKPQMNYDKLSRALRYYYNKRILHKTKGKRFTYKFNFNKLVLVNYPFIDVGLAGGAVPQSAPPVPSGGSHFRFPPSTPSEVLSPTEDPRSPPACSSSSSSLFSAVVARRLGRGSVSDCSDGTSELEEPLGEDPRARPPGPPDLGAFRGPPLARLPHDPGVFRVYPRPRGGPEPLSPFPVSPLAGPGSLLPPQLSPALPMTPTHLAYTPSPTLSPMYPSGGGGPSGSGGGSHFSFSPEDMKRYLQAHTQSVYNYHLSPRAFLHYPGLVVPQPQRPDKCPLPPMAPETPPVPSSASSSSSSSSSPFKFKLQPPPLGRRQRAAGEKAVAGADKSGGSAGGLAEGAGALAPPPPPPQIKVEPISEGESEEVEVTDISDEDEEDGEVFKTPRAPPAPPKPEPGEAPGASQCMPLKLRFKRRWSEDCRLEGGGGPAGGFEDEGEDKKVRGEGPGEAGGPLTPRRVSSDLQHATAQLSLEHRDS
Method in brief: (§1)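 Yeast served to express human transcription factors as GST fusions, which were then captured on glutathione beads and labelled with DNA barcodes. Pooled with a tag-only sample, they were incubated with 200 nmole of a 16-mer random double-stranded DNA library for 30 min at room temperature in Tris/NaCl/DTT/glycerol buffer, washed, crosslinked with 0.1% formaldehyde, ligated by proximity, amplified by PCR and sequenced. Dividing each hexamer's read frequency for a factor by its frequency for the tag-only sample gives the binding signal.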

ETV3L = target: T2, ETV3L (Homo sapiens, UniProt Q6ZN32 1-361)
T2 sequence: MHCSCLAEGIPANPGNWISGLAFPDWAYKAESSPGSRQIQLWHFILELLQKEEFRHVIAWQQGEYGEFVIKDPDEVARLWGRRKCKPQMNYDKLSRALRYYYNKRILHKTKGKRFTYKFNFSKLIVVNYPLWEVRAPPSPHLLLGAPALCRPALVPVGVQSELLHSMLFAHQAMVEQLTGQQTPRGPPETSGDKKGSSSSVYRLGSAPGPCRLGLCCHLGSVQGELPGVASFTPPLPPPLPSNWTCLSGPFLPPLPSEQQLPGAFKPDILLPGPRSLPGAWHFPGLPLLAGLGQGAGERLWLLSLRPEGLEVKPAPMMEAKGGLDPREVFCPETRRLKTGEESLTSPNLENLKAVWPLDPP
Method in brief: as §1

ETS2 = target: T3, ETS2 (Homo sapiens, UniProt P15036 1-469)
T3 sequence: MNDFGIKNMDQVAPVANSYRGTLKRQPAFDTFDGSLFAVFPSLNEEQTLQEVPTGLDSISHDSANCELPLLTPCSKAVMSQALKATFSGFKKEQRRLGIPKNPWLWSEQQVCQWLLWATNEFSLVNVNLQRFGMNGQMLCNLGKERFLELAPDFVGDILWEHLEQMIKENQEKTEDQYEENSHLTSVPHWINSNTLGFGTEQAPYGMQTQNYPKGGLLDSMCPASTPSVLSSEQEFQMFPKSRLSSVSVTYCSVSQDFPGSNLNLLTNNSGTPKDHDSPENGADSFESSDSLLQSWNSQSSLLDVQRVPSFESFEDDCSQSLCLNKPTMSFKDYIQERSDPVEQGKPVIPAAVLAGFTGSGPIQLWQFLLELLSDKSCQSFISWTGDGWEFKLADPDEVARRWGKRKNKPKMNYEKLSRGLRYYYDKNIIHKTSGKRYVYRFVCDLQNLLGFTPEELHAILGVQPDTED
Method in brief: as §1

SPDEF = target: T4, SPDEF (Homo sapiens, UniProt O95238 1-335)
T4 sequence: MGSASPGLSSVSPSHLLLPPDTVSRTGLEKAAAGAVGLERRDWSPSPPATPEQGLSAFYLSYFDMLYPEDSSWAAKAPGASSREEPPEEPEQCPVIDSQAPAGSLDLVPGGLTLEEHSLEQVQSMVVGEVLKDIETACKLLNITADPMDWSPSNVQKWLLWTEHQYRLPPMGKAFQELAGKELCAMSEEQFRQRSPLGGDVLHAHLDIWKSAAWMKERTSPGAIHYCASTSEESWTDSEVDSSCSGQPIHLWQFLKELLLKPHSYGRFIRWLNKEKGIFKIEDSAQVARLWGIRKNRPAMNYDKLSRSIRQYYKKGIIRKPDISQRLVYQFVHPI
Method in brief: as §1

ETV7 = target: T5, ETV7 (Homo sapiens, UniProt Q9Y603 1-341)
T5 sequence: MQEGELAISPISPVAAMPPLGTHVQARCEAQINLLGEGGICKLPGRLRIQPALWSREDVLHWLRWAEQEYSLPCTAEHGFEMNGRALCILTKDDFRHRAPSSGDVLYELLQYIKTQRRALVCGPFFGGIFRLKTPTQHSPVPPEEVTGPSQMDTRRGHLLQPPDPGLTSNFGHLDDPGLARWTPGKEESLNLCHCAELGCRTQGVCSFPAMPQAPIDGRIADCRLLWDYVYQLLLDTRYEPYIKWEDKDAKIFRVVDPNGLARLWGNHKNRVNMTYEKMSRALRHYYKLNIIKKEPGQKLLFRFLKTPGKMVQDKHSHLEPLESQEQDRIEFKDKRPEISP
Method in brief: as §1

ELF5 = target: T6, ELF5 (Homo sapiens, UniProt Q9UKW6-2 1-255)
T6 sequence: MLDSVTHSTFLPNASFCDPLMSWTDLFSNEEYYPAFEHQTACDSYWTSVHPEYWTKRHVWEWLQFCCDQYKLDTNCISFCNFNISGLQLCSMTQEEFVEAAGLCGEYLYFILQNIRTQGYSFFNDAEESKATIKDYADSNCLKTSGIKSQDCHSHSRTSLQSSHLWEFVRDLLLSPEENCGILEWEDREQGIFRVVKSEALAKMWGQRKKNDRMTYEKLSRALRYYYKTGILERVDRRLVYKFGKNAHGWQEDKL
Method in brief: as §1

ETV3 = target: T7, ETV3 (Homo sapiens, UniProt P41162-2 1-143)
T7 sequence: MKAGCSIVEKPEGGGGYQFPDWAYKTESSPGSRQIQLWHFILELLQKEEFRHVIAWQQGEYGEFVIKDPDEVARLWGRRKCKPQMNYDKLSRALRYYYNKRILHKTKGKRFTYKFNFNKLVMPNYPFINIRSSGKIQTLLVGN
Method in brief: as §1

ETV6 = ETV6 (Homo sapiens, UniProt P41212 1-452)
ETV6, sequence (P41212 whole entry): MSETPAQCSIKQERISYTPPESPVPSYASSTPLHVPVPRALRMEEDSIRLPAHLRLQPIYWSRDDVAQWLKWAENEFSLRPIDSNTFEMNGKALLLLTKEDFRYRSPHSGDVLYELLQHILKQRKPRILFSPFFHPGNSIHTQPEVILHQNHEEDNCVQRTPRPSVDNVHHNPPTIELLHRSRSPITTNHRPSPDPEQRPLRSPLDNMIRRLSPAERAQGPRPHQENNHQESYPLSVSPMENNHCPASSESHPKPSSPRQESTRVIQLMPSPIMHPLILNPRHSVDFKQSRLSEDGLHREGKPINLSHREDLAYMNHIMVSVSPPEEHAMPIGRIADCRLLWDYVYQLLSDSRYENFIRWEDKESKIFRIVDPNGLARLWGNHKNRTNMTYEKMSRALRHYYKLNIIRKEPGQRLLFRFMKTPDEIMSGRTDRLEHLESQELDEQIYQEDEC
Method in brief: as §1

Sequence	binding signal (ERF)	binding signal (ETV3L)	binding signal (ETS2)	binding signal (SPDEF)	binding signal (ETV7)	binding signal (ELF5)	binding signal (ETV3)	binding signal (ETV6)
CACCGA	1.05 fold enrichment (6-mer frequency, TF over GST control)	1.02 fold enrichment (6-mer frequency, TF over GST control)	1.12 fold enrichment (6-mer frequency, TF over GST control)	1.04 fold enrichment (6-mer frequency, TF over GST control)	1.11 fold enrichment (6-mer frequency, TF over GST control)	1.04 fold enrichment (6-mer frequency, TF over GST control)	1.01 fold enrichment (6-mer frequency, TF over GST control)	1.03 fold enrichment (6-mer frequency, TF over GST control)
AAGATA	1.17 fold enrichment (6-mer frequency, TF over GST control)	1.09 fold enrichment (6-mer frequency, TF over GST control)	1.1 fold enrichment (6-mer frequency, TF over GST control)	1.1 fold enrichment (6-mer frequency, TF over GST control)	1.1 fold enrichment (6-mer frequency, TF over GST control)	1.07 fold enrichment (6-mer frequency, TF over GST control)	1.11 fold enrichment (6-mer frequency, TF over GST control)	1.14 fold enrichment (6-mer frequency, TF over GST control)
AGTACT	1.11 fold enrichment (6-mer frequency, TF over GST control)	1.12 fold enrichment (6-mer frequency, TF over GST control)	1.23 fold enrichment (6-mer frequency, TF over GST control)	1.33 fold enrichment (6-mer frequency, TF over GST control)	1.3 fold enrichment (6-mer frequency, TF over GST control)	1.53 fold enrichment (6-mer frequency, TF over GST control)	1.28 fold enrichment (6-mer frequency, TF over GST control)	1.62 fold enrichment (6-mer frequency, TF over GST control)
GGATGT	1.41 fold enrichment (6-mer frequency, TF over GST control)	1.63 fold enrichment (6-mer frequency, TF over GST control)	1.72 fold enrichment (6-mer frequency, TF over GST control)	3.07 fold enrichment (6-mer frequency, TF over GST control)	1.45 fold enrichment (6-mer frequency, TF over GST control)	1.87 fold enrichment (6-mer frequency, TF over GST control)	1.78 fold enrichment (6-mer frequency, TF over GST control)	1.66 fold enrichment (6-mer frequency, TF over GST control)
CTCGCC	1.4 fold enrichment (6-mer frequency, TF over GST control)	1.2 fold enrichment (6-mer frequency, TF over GST control)	1.25 fold enrichment (6-mer frequency, TF over GST control)	1.07 fold enrichment (6-mer frequency, TF over GST control)	1.16 fold enrichment (6-mer frequency, TF over GST control)	1.26 fold enrichment (6-mer frequency, TF over GST control)	1.2 fold enrichment (6-mer frequency, TF over GST control)	1.29 fold enrichment (6-mer frequency, TF over GST control)
GTACTA	1.21 fold enrichment (6-mer frequency, TF over GST control)	1.05 fold enrichment (6-mer frequency, TF over GST control)	1.13 fold enrichment (6-mer frequency, TF over GST control)	1.1 fold enrichment (6-mer frequency, TF over GST control)	1.09 fold enrichment (6-mer frequency, TF over GST control)	1.13 fold enrichment (6-mer frequency, TF over GST control)	1.09 fold enrichment (6-mer frequency, TF over GST control)	1.15 fold enrichment (6-mer frequency, TF over GST control)
GTCCAT	1.08 fold enrichment (6-mer frequency, TF over GST control)	1.24 fold enrichment (6-mer frequency, TF over GST control)	1.04 fold enrichment (6-mer frequency, TF over GST control)	1.02 fold enrichment (6-mer frequency, TF over GST control)	1.14 fold enrichment (6-mer frequency, TF over GST control)	1.07 fold enrichment (6-mer frequency, TF over GST control)	1.11 fold enrichment (6-mer frequency, TF over GST control)	1.07 fold enrichment (6-mer frequency, TF over GST control)
TCAAGG	1.09 fold enrichment (6-mer frequency, TF over GST control)	1.03 fold enrichment (6-mer frequency, TF over GST control)	1.04 fold enrichment (6-mer frequency, TF over GST control)	1.12 fold enrichment (6-mer frequency, TF over GST control)	1.17 fold enrichment (6-mer frequency, TF over GST control)	1.14 fold enrichment (6-mer frequency, TF over GST control)	1.12 fold enrichment (6-mer frequency, TF over GST control)	1.14 fold enrichment (6-mer frequency, TF over GST control)
CCGTAC	1.39 fold enrichment (6-mer frequency, TF over GST control)	1.25 fold enrichment (6-mer frequency, TF over GST control)	1.32 fold enrichment (6-mer frequency, TF over GST control)	1.41 fold enrichment (6-mer frequency, TF over GST control)	1.32 fold enrichment (6-mer frequency, TF over GST control)	1.46 fold enrichment (6-mer frequency, TF over GST control)	1.36 fold enrichment (6-mer frequency, TF over GST control)	1.33 fold enrichment (6-mer frequency, TF over GST control)
ACCAAC	1.24 fold enrichment (6-mer frequency, TF over GST control)	1.13 fold enrichment (6-mer frequency, TF over GST control)	1.15 fold enrichment (6-mer frequency, TF over GST control)	1.22 fold enrichment (6-mer frequency, TF over GST control)	1.13 fold enrichment (6-mer frequency, TF over GST control)	1.13 fold enrichment (6-mer frequency, TF over GST control)	1.24 fold enrichment (6-mer frequency, TF over GST control)	1.2 fold enrichment (6-mer frequency, TF over GST control)
TTCCTC	2.13 fold enrichment (6-mer frequency, TF over GST control)	2.21 fold enrichment (6-mer frequency, TF over GST control)	2.22 fold enrichment (6-mer frequency, TF over GST control)	1.96 fold enrichment (6-mer frequency, TF over GST control)	1.96 fold enrichment (6-mer frequency, TF over GST control)	3.84 fold enrichment (6-mer frequency, TF over GST control)	2.38 fold enrichment (6-mer frequency, TF over GST control)	2.48 fold enrichment (6-mer frequency, TF over GST control)
CCTGCC	1.3 fold enrichment (6-mer frequency, TF over GST control)	1.24 fold enrichment (6-mer frequency, TF over GST control)	1.23 fold enrichment (6-mer frequency, TF over GST control)	1.31 fold enrichment (6-mer frequency, TF over GST control)	1.33 fold enrichment (6-mer frequency, TF over GST control)	1.35 fold enrichment (6-mer frequency, TF over GST control)	1.28 fold enrichment (6-mer frequency, TF over GST control)	1.36 fold enrichment (6-mer frequency, TF over GST control)
CTAAAG	1.44 fold enrichment (6-mer frequency, TF over GST control)	1.33 fold enrichment (6-mer frequency, TF over GST control)	1.32 fold enrichment (6-mer frequency, TF over GST control)	1.26 fold enrichment (6-mer frequency, TF over GST control)	1.35 fold enrichment (6-mer frequency, TF over GST control)	1.33 fold enrichment (6-mer frequency, TF over GST control)	1.36 fold enrichment (6-mer frequency, TF over GST control)	1.23 fold enrichment (6-mer frequency, TF over GST control)
AAGTGC	1.22 fold enrichment (6-mer frequency, TF over GST control)	1.2 fold enrichment (6-mer frequency, TF over GST control)	1.23 fold enrichment (6-mer frequency, TF over GST control)	1.26 fold enrichment (6-mer frequency, TF over GST control)	1.32 fold enrichment (6-mer frequency, TF over GST control)	1.29 fold enrichment (6-mer frequency, TF over GST control)	1.39 fold enrichment (6-mer frequency, TF over GST control)	1.36 fold enrichment (6-mer frequency, TF over GST control)
CTCCCT	1.72 fold enrichment (6-mer frequency, TF over GST control)	1.54 fold enrichment (6-mer frequency, TF over GST control)	1.57 fold enrichment (6-mer frequency, TF over GST control)	1.53 fold enrichment (6-mer frequency, TF over GST control)	1.52 fold enrichment (6-mer frequency, TF over GST control)	1.41 fold enrichment (6-mer frequency, TF over GST control)	1.55 fold enrichment (6-mer frequency, TF over GST control)	1.37 fold enrichment (6-mer frequency, TF over GST control)
